Data as given in PubChem BioAssay AID602123 (The Scripps Research Institute Molecular Screening Center, 2011).
Hit rate of the full screen: of about 360,000 compounds, about 1,500 (0.42%) were called active. What follows is part of a selection rich in actives, with near analogues and random picks from the rest. Values without a mark were called inactive. No stated cut-off is given here; in the data, active means inhibition above about 13% (passing the limit was not always enough); inactive means the rest.

molecular target: Lon protease (Escherichia coli (strain K12)) (UniProt P0A9M0); assay: inhibitors of E. coli Lon protease, primary screen, biochemical, fluorescence polarization (AID 602123);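 further: 0% = enzyme with probe and DMSO and 100% = no enzyme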; conditions: purified E. coli Lon protease, at 7.94 µM, hits give high values
Sequence (P0A9M0 whole entry, looked up): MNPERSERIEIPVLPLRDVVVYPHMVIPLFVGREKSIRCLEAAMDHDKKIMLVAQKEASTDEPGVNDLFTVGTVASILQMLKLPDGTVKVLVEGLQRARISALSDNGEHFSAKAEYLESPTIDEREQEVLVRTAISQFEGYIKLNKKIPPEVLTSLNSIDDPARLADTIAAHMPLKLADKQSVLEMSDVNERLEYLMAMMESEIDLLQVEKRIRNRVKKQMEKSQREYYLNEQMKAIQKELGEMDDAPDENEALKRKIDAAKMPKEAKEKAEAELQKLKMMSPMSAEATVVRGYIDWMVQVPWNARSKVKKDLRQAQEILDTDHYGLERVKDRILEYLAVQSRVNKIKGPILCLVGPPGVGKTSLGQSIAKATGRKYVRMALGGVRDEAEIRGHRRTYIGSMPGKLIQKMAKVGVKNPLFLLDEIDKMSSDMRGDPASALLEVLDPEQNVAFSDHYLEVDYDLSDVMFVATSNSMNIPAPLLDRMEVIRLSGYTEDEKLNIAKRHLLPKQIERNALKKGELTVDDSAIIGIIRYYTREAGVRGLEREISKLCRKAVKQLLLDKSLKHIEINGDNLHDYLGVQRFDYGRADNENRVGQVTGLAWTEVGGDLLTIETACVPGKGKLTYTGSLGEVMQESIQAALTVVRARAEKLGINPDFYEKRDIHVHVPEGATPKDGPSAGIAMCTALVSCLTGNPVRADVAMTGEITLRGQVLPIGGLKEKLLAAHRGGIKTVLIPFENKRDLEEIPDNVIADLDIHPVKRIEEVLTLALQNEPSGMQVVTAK

Compared with `O=S(=O)(NCc1ccccn1)c1ccc(Br)s1`, `CCOCCCNS(=O)(=O)Cc1ccccc1` is higher in inhibition: -5.95% for the first, 5.68% for the second.

First: CCOC(=O)C(C(=O)c1ccccc1)C(c1ccccc1)c1nccc2ccccc12 (stereo not drawn)
Second: O=C(Cn1cnc2ccccc21)Nc1ccccc1-c1ccccc1
The inhibition of the first is higher: -5.25% for the first, -15.9% for the second.

First: CCOCCOCCC(C(=O)O)P(=O)(c1ccccc1)c1ccccc1 (stereo not drawn)
Second: CCS(=O)(=O)n1nc(-c2ccccc2)nc1SCc1ccccc1
The inhibition of the first is higher: 1.28% for the first, 0.39% for the second.

First: CSc1ncccc1C(=O)NCC(c1ccco1)N1CCCCC1 (stereo not drawn)
Second: COc1ccc(C(=O)NCC(c2ccco2)N2CCc3ccccc32)cc1OC (stereo not drawn)
The inhibition of the first is lower: 2.84% for the first, 4.85% for the second.

Going from `O=C(NCc1ccco1)c1cnn2c(C(F)(F)F)cc(-c3ccco3)nc12` to `O=c1c2ccccc2nc2n1C(CSCc1cccc(C(F)(F)F)c1)CS2` (stereo not drawn), the inhibition falls from -0.62% to -0.91%.

First: O=C(COC(=O)CNC(=O)C1CCCCC1)Nc1cccc(F)c1
Second: O=C(Nc1ccc(Br)cc1F)C1CC(=O)N(C2CCCCC2)C1 (stereo not drawn)
The inhibition of the first is lower: -17.9% for the first, -9.6% for the second.

Compared with `CCN1CCN(CC(=O)c2cc(OC)c(OC)c(OC)c2)CC1`, `COc1cc(OC)c2ccc(=O)oc2c1C(CCN1CCN(c2ccccc2)CC1)c1ccc2c(c1)OCO2` (stereo not drawn) is lower in inhibition: 7.78% for the first, -2.01% for the second.

First: Cc1ccc(C=O)c([B-](F)(F)F)c1
Second: COc1ccc(C)cc1NC(=O)CNCc1cccs1
The inhibition of the first is lower: -1.79% for the first, 5.01% for the second.

First: COc1cc(OC)cc(C(=O)NNC(=O)Cc2cccs2)c1
Second: COc1ccc(CC(=O)NCc2nnc(SCC(=O)Nc3nccs3)n2C)cc1
The inhibition of the first is lower: -9.81% for the first, -1.92% for the second.

Compared with `COc1cc(C(=O)Nc2ncccc2C)ccc1OCC(=O)N1CCOCC1`, `Cc1ccc(OCC(=O)Nc2cccc3c2CCCC3)cc1C` is higher in inhibition: -2.64% for the first, -1.11% for the second.

Compared with `CC(=O)CC[C@@H](C)O[C@@H]1OC(C)[C@H](O)CC1O` (stereo partly drawn), `CC1CC(C)CN(C(=O)COC(=O)c2ccc3ncsc3c2)C1` (stereo not drawn) is lower in inhibition: 1.06% for the first, 0.01% for the second.

Compared with `CCc1cc2c(=O)c(-c3nc4ccccc4n3C)c(CCCC(=O)O)oc2cc1OC(=O)C(C)(C)C`, `COc1ccc(C2C3=C(OC(C)=O)c4ccccc4C3=Nc3c2c(=O)n(C)c(=O)n3C)cc1` (stereo not drawn) is higher in inhibition: -5.21% for the first, -3.27% for the second.

Going from `O=C1C(Sc2cccc(F)c2)=C[C@@]2(O)CC[C@@H](O)[C@]1(Sc1cccc(F)c1)[C@H]2O` to `Cc1cnc(CN(C)C(=O)C2CCC(=O)N(CCc3cccc(F)c3)C2)[nH]1` (stereo not drawn), the inhibition rises from -1.25% to 0.28%.

Compared with `COc1ccc(C(=O)NCc2nnc(SCC(=O)NC3=NCCS3)n2C)cc1`, `COc1ccc(NC(=O)CSc2nnc(Cc3ccccc3)c(=O)n2N)cc1` is higher in inhibition: 1.04% for the first, 1.33% for the second.

Going from `C/C(=N\NC(=O)NC1CCCCC1)c1ccc(OC(F)F)cc1OC(F)F` to `Cc1ccc(S(=O)(=O)N2CCC(C(=O)NCCC3=CCCCC3)CC2)cc1C`, the inhibition rises from -5.36% to 2.33%.

Compared with `O=C1C(C=NCC2CCCO2)=C(O)c2ccccc21` (stereo not drawn), `N#Cc1cc([N+](=O)[O-])ccc1NCC1CCCO1` (stereo not drawn) is higher in inhibition: 3.5% for the first, 7.82% for the second.

First: COc1ccc(SCCN2CCN(CC(C)C)CCC2=O)cc1
Second: COc1ccc(NC(=O)CC(NC(C)c2ccccc2)C(=O)O)cc1 (stereo not drawn)
The inhibition of the first is higher: 8.99% for the first, 1.2% for the second.

Compared with `CN(Cc1cn(Cc2ccc(C(F)(F)F)cc2)nn1)C1CN(Cc2cn(Cc3ccc(C(F)(F)F)cc3)nn2)S(=O)(=O)C1` (stereo not drawn), `CC(C)Cc1ccc(-c2cc3nc(NCc4cccc(Cl)c4)ccn3n2)cc1` is lower in inhibition: 4.67% for the first, -0.63% for the second.

Going from `Cc1ccccc1S(=O)(=O)NC(=O)C1(C)CCN1C(=O)C1(c2ccccc2)CCCC1` (stereo not drawn) to `O=C(NCCc1ccco1)C(=O)NCCC1CCCCN1S(=O)(=O)c1ccccc1` (stereo not drawn), the inhibition rises from -3.92% to 0.36%.

First: CCN(CC)C(=O)CSc1nnc(-c2ccc(S(=O)(=O)NCc3ccccc3Cl)cc2)o1
Second: CCCc1cc(=O)[nH]c(SCC(=O)Nc2ccc(S(=O)(=O)N3CCCC3)cc2)n1
The inhibition of the first is higher: 11.8% for the first, -14.4% for the second.

Going from `CC1Cc2cc(/C(O)=C3\C(=O)C(=O)N(Cc4cccnc4)C3c3ccccc3F)ccc2O1` (stereo not drawn) to `O=C(COC(=O)c1cccc(Br)c1)Nc1cccc2c1C(=O)c1ccccc1C2=O`, the inhibition rises from -8.03% to -3.73%.

Compared with `CC(C)NC(=O)Nc1cccc2c1O[C@@H](CN(C)S(=O)(=O)c1ccc(F)cc1)[C@@H](C)CN([C@H](C)CO)C2=O`, `COc1ccc(S(=O)(=O)N2CCCCC2c2cc(C(=O)NCc3ccc(F)cc3)no2)cc1` (stereo not drawn) is higher in inhibition: -17.1% for the first, -3.9% for the second.

Going from `COc1ccc(-c2cc3nc(NCCOc4ccccc4)ccn3n2)cc1` to `Cc1ccc(S(=O)(=O)N2CCN(C(=O)CSc3cc(C)ccc3C)CC2)c(C)c1`, the inhibition falls from 5.17% to 1.59%.

`O=C(NC(=O)c1ccc(Cl)c(Cl)c1)OC1CCS(=O)(=O)C1` (stereo not drawn) showed an inhibition of -3.19%.

`O=S(=O)([N-]c1nc2ccccc2nc1-[n+]1ccc(Cc2ccccc2)cc1)c1ccc(Br)s1` was tested, and the inhibition was 51.7% (active).
With `Oc1ccc2ccccc2c1N=Nc1nccs1` the inhibition was 43.2% (active).
For `CN1c2ccc(C=O)c3c(C=O)ccc(c23)N(C)C1(C)C`, the inhibition was 117% (active).
In the case of `COc1ccc(OC)c(NC(=O)Cc2cccs2)c1`, the inhibition is reported as 32.4% (active).
In the case of `COc1ccc(C(=O)NCc2nnc(SCCOc3ccccc3)n2C)cc1`, the inhibition is reported as 19.3% (active).
`O=C1c2cccc3c([N+](=O)[O-])ccc(c23)C(=O)N1CC1CCCO1` (stereo not drawn) was tested, and the inhibition was 25.4% (active).
For `COc1ccc(CC(=O)Nc2ccc(-c3nnc(-c4ccccc4)o3)cc2)cc1`, the inhibition was 27.1% (active).
In the case of `O=C1C=C(NCCNc2c(F)c(F)c(CO)c(F)c2F)CCC1`, the inhibition is reported as 16.1% (active).
With `O=C(COC(=O)Cn1cnc2ccccc21)Nc1cccc2c1C(=O)c1ccccc1C2=O` the inhibition was 49.2% (active).
`COc1ccccc1-c1cc2nc(NCc3cccc(Cl)c3)ccn2n1` was tested, and the inhibition was 19.1% (active).
In the case of `CCCc1cc(=O)[nH]c(SCC(=O)N2CCN(S(=O)(=O)c3ccc(C)cc3C)CC2)n1`, the inhibition is reported as 22.9% (active).
